Bioassay records from PubChem BioAssay.
HSF1 inhib = HSF1 inhibition; NIH3T3-HGL HSE-luciferase, MG132-induced, luminescence 8 h; hits give low values; activity change, negative = inhibition, % at 7.5 µM (by protocol); 300,000 tested, 0.77% active;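 active means more than half of replicate wells show activity change below -50%, luminescence cut by over half; inconclusive means some wells, but at most half, below -50%; inactive means no replicate well below -50%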;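 further: luciferase reports HSF-1 transcriptional activity via heat shock element; 0% = median of DMSO wells and -100% = zero luminescence signal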
HSF1 activator = increases HSF-1 driven luciferase reporter signal; NIH3T3-HGL HSF-1 luciferase reporter, MG132, 8 h; 100% = twice DMSO control signal; activation, % at 9 µM; 300,000 tested, 1.7% active;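 active means mean replicate activation of at least 50% with a set share of replicates each reaching 50%; inconclusive means only one of those two conditions met; inactive means mean below 50% and too few replicates reaching it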;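 further: 0% = median of the neutral control wells and 100% = twice that signal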
FXN GAA850 act = increases GAA850 frataxin promoter reporter activity. HEK293 lucGAA850 FXN promoter luciferase reporter, 24 h; percent of 10 µM SAHA response. activation, % at 6 µM. 360,000 tested, 0.56% active. AID 540364;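 active means activation above the average of all compounds screened plus 3 SD, cutoff fixed separately per campaign, cut at about 7.5% in these data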;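 further: 0% = DMSO wells and 100% = 10 µM SAHA wells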
AHR act = activates the human aryl hydrocarbon receptor | activation, % at 5 µM | 320,000 tested, 2.5% active | AHR-responsive luciferase reporter cells, luminescence; in the data active means activation above about 47%;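 further: 0% = vehicle wells and 100% = reference agonist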
Target sequence (P35869 whole entry, looked up): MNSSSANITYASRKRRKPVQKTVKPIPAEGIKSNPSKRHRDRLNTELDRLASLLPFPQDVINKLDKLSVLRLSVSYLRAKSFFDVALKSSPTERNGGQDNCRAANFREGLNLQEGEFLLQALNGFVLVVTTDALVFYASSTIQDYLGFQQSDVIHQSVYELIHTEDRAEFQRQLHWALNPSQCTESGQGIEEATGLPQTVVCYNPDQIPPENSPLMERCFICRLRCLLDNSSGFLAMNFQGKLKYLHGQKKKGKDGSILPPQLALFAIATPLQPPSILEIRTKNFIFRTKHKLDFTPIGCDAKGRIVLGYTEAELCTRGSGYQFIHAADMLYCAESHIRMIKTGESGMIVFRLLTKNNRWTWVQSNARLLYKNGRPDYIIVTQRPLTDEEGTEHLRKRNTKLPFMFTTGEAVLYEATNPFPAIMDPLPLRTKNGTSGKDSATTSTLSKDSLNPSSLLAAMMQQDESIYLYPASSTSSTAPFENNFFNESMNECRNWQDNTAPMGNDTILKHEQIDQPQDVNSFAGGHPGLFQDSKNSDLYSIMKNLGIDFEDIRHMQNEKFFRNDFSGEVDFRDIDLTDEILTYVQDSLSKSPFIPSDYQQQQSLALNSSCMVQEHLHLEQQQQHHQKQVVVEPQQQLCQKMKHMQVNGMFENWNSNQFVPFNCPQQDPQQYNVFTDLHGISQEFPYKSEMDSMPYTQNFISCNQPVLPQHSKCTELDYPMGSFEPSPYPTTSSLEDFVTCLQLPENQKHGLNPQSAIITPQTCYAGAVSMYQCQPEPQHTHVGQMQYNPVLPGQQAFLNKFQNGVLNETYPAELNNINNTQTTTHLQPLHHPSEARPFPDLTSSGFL
Active calls of the source: *; ? = inconclusive; nt = no result shown. The list is not random: actives were taken first. Their share in the collection is about 4.6%.

SMILES	HSF1 inhib	HSF1 activator	FXN GAA850 act	AHR act
O=c1c2ccccc2nnn1CSc1ccccc1F	29	82*	0	45
CC(C)C[C@@H](CO)NS(=O)(=O)c1cc(Cl)ccc1F	nt	nt	0	nt
O=C(C1CCC1)N1CCN(c2ccc(C(F)(F)F)cc2[N+](=O)[O-])CC1	2	2	1	nt
COc1cccc(CCNC(=O)C2CCC(=O)N(C3CC3)C2)c1OC (configuration not stated)	21	59*	0	nt
O=C(Nc1cccc(Cl)c1)N1CCOCC1	-55*	-65	0	3
Cn1cccc1C(=S)N1CCOCC1	1	-5	-1	3
CCOc1cc(OCC)cc(C(=O)Nc2cccc(C(C)=O)c2)c1	0	-2	-1	17
CCCCn1cnc2sc(-c3ccccc3)cc2c1=O	32	56*	3	-9
CC(=O)Nc1ccc(N2CCCCC2)c(C(=O)Nc2cccc(C)c2)c1	1	-1	-1	2
Cn1ncc(Br)c1C(=O)Nc1ccc(Br)cn1	-3	26	0	175*
Cc1ccc(C)c(-c2cc(C(=O)Nc3cccnc3)c3ccccc3n2)c1	2	11	-2	11
CCOC(=O)c1[nH]c2cc(OC)c(OC)cc2c1NC(=O)CN(C)C1CCCCC1	-3	-10	1	7
CCOC(=O)c1csc(COc2ccc(OC)cc2)n1	22	64*	2	-6
CC(=O)C1=C(C)NC2(O)c3ccccc3C(=O)C12O (configuration not stated)	17	62*	-1	7
Cc1ccc(/C=C2\SC(=S)N(CCCC(=O)Nc3cccnc3)C2=O)cc1	-60*	-70	-15	-20
N#C/C(=C\c1ccc(-c2ccc(C(=O)O)cc2)o1)C(=O)Nc1ccc(F)cc1	1	11	0	77*
CCOC(=O)c1ccc(S(=O)(=O)n2c(=O)oc3ccccc32)cc1	nt	nt	1	1
Oc1ccc(-c2cnc(-c3ccc(O)cc3)nc2)cc1	42	67*	3	7
CCCc1nc2ccc(NC(C)=O)cc2c(=O)n1Cc1ccc(Cl)cc1	37	60*	3	27
COc1cc(OC)cc(C(=O)N2CCCC(Nc3ccc(F)cc3)C2)c1 (configuration not stated)	-6	-1	0	11
COc1ccc(/C(C)=N/NC(=O)CNC(=O)/C=C\c2ccccc2)c(OC)c1	-66*	-69	-1	5
Cc1[nH]c2ccccc2c1/C=C(\C#N)S(=O)(=O)c1ccccc1	-8	0	2	0
Cc1ccc(N(CC(O)Cn2c3ccccc3c3ccccc32)S(C)(=O)=O)cc1 (configuration not stated)	40	38	2	6
Cn1c2ccccc2c2cc(C(=O)NNS(=O)(=O)c3ccc(F)cc3)sc21	17	13	1	77*
COc1ccc(NCc2ccccc2[N+](=O)[O-])cc1OC	12	24	1	3
SMILES	HSF1 inhib	HSF1 activator	FXN GAA850 act	AHR act
COc1ccccc1NC(=O)c1ccc2nsnc2c1	17	37	5	56*
CN(Cc1ccccc1Br)C(=O)CSc1nnnn1C1CC1	nt	nt	2	22
CCOC(=O)/C(=C/c1c[nH]c2ccccc12)NC(C)=O	1	44	-2	12
COCCn1c(C)cc(C(=O)CSc2nc3ccccc3c(=O)[nH]2)c1C	16	29	4	20
Cc1ccc(-n2c(C)cc(C3=NNC(=NC4CC4)SC3)c2C)cc1C	6	12	-5	51*
O=C(CN1C(=O)S/C(=C\C=C\c2ccccc2)C1=O)Nc1cccc(O)c1	105	154*	4	1
Cc1ccc(-c2nsc(SCC(=O)Nc3ccc4c(c3)OCO4)n2)cc1	-4	26	0	30
Cc1ccc(Cl)cc1NC(=O)C1COc2ccccc2O1 (configuration not stated)	-64*	-73	3	-1
Cc1cc(N2CCCCCC2)nc2ccc(F)cc12	-16	-30	-3	58*
Nc1ccc2nc(SCC(=O)c3ccccc3)sc2c1	-20	-34	-2	49*
COc1cc(NC(=O)c2cc(-c3ccco3)on2)c(OC)cc1Cl	7	20	0	41
CCOc1cc(NC(=O)c2ccco2)c(OCC)cc1NC(=O)COc1ccccc1C	-5	-2	-1	5
COc1ccc(-c2cc3nc(C)cc(N4CC(C)CC(C)C4)n3n2)cc1 (configuration not stated)	nt	nt	1	50*
O=[N+]([O-])c1ccccc1/C=N\Nc1nccs1	40	78*	1	17
Cc1ccccc1N(C(=O)c1snc(C(N)=O)c1N)C(C(=O)NCC1CCCO1)c1ccc(N(C)C)cc1 (configuration not stated)	4	3	-1	-1
Cc1c(/C=N/NC(=O)c2ccc(O)cc2)c2ccccn2c1C(=O)c1ccc(F)cc1	-4	-8	-3	4
COc1ccc(N/C=C2/Sc3ccccc3NC2=O)cc1	5	24	3	55*
CC(C)N1CC2(CC(c3ccccc3F)=NO2)CN1C(=O)c1ccco1 (configuration not stated)	nt	nt	0	nt
CCOc1ccc(N2CC(C(=O)Nc3cc(C)on3)CC2=O)cc1 (configuration not stated)	10	-6	1	76*
Cc1ccc(NC(=O)CN2C(=O)NC3(CCCCCC3)C2=O)cc1Cl	nt	nt	0	3
Cc1ccc(OCCC(=O)OCC(=O)C(C)(C)C)cc1	-6	16	0	0
COc1ccc(C2C(C#N)=C(N)Nc3nc4ccccc4n32)cc1 (configuration not stated)	31	53*	5	14
Oc1ccccc1/C=N/n1c2ccccc2c2ccccc21	-12	-3	1	20
Oc1c(Cl)cc(Cl)cc1/C=N/NC(=S)NC1CC2C=CC1C2 (configuration not stated)	12	52*	0	27
CCOc1ccc(-c2nc(CSCC(=O)NCC3CCCO3)c(C)o2)cc1 (configuration not stated)	-57*	-56	-4	-5
SMILES	HSF1 inhib	HSF1 activator	FXN GAA850 act	AHR act
CCOc1ccccc1Nc1nc(-c2sc(NC(=O)c3cccc(Cl)c3)nc2C)cs1	16	15	0	64*
COc1ccc(C2c3ccc(O)cc3Oc3ncn(Cc4ccco4)c(=N)c32)cc1 (configuration not stated)	35	75*	0	3
CN(CC(=O)Nc1ccccc1Cl)C(=O)c1cc(=O)[nH]c2ccccc12	-5	-2	-1	9
Cc1c(N=C2NN=C(c3c[nH]c4ccccc34)CS2)c(=O)n(-c2ccccc2)n1C	15	32	2	56*
CCN(CC(=O)Nc1cccc(OC)c1)CC(=O)Nc1ccc(Br)c(C)c1	26	55*	0	9
COc1ccccc1CN(Cc1cc2cc(C)ccc2[nH]c1=O)Cc1nnnn1Cc1ccco1	8	-7	1	17
COC(=O)CCC(=O)Nc1ccc(S(=O)(=O)Nc2cc(OC)nc(OC)n2)cc1	0	12	1	74*
